GSH fluor: compound fluoresces at 488/530 nm on GSH beads. GSH beads flow cytometry, compound fluorescence 488/530 nm; hits give high values. fluorescence (KMESF) at 10 µM. 190,000 tested, 0.25% active. AID 1776; in the data active means fluorescence above about 89;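 further: glutathione beads carrying GST-tagged Bcl family fusion proteins plus one bare bead set; values are compound well signal with DMSO vehicle wells as background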
RGS7-Gao reg: modulates binding of RGS7 to human Galphao | P09471 | Multiplexed bead flow cytometry; actives lie on both sides | binding response (% of control), % at 10 µM | 220,000 tested, 0.35% active; in the data active means binding response below about 49% or above about 150%; inconclusive means no clear call, values can overlap the other calls; inactive means in between;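 further: fluorescent Galphao held in activated GDP-AlF4 state binding bead-coupled RGS7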
Target sequence (P09471 whole entry, looked up): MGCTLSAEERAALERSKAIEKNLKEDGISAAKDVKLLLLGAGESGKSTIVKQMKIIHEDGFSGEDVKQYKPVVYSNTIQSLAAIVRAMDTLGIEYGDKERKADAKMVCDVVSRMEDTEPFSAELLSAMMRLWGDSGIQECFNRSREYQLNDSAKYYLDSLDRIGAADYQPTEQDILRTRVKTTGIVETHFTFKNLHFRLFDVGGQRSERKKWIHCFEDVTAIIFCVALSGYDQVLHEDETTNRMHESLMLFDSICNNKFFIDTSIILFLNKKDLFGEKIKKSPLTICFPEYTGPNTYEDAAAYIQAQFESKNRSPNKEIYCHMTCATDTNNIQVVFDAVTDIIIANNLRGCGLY
Avidin bead fluor: compound fluoresces at 488/530 nm on avidin beads | compound fluorescence 488/530 nm, flow cytometry; hits give high values | fluorescence (KMESF) at 10 µM | 220,000 tested, 0.38% active; in the data active means fluorescence above about 47
RGS8-Gao reg: modulates binding of RGS8 to human Galphao | response (percent of control binding), % at 10 µM | multiplexed bead flow cytometry; actives lie on both sides | P09471 | 220,000 tested, 0.34% active; in the data active means response below about 60% or above about 140%; inactive means in between;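 further: Galphao activated as the GDP aluminium fluoride complex binding bead-coupled RGS8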
RGS16-Gao HTS: RGS16-Galphao interaction regulator (human); bead-based flow cytometry RGS16-Galphao binding, fluorescence; actives lie on both sides; 220,000 tested, 0.38% active; binding response (% of control), % at 10 µM; O15492+P09471; call rule not given here;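 further: Galphao activated by GDP with aluminum fluoride before binding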
RGS4-Gao reg: human RGS4-Galphao interaction regulation | P09471 | Multiplexed bead flow cytometry, RGS4-Galphao binding; actives lie on both sides | binding response (% of control), % at 10 µM | 220,000 tested, 0.33% active; in the data active means binding response below about 49% or above about 150%; inactive means in between;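 further: fluorescent Galphao activated with aluminum fluoride binding bead-coupled RGS4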
* marks the source's active call; other numbers are inactive results. Compounds with a hit are over-represented: about 1.2% of the library has one in this group of screens.

CCOP(=O)(OCC)C(O)c1ccccc1 (stereo not given) was read as RGS7-Gao reg inconclusive, Avidin bead fluor 4, RGS8-Gao reg 104, RGS16-Gao HTS 101 and RGS4-Gao reg 108.
N=Cc1c(O)n(-c2ccc(C34CC5CC(CC(C5)C3)C4)cc2)c(=O)[nH]c1=O was read as GSH fluor 10, RGS7-Gao reg 76, Avidin bead fluor 3, RGS8-Gao reg 93, RGS16-Gao HTS 96 and RGS4-Gao reg 90.
For CCN(CC)S(=O)(=O)c1cc(NC(=O)C(C)N2CC=C(c3ccccc3)CC2)ccc1C (stereo not given) the results were GSH fluor 9, RGS7-Gao reg 102, Avidin bead fluor 14, RGS8-Gao reg 103, RGS16-Gao HTS 103 and RGS4-Gao reg 104.
`O=c1[nH]c(=O)n(C2CCCCC2)c(O)c1C1NCCc2ccccc21` (stereo not given) gave GSH fluor 261*, RGS7-Gao reg 102, Avidin bead fluor 6, RGS8-Gao reg 103, RGS16-Gao HTS 100 and RGS4-Gao reg 106.
Screening COc1ccc(-c2csc(NC(=O)COC(=O)Cc3ccccc3)n2)cc1OC returned GSH fluor 6, RGS7-Gao reg 101, Avidin bead fluor 2, RGS8-Gao reg 101, RGS16-Gao HTS 105 and RGS4-Gao reg 101.
O=c1c2ccccc2nc(-c2ccco2)n1-c1ccccc1 was read as GSH fluor 125*, RGS7-Gao reg 109, Avidin bead fluor 12, RGS8-Gao reg 106, RGS16-Gao HTS 113 and RGS4-Gao reg 118.
Screening CC(C)(C)c1nc(NCc2ccc3c(c2)OCO3)c2nnn(Cc3ccccc3Cl)c2n1 returned GSH fluor 141*, RGS7-Gao reg 102, Avidin bead fluor 4, RGS8-Gao reg 100, RGS16-Gao HTS 104 and RGS4-Gao reg 101.
Screening CCN(CC)S(=O)(=O)N1CCC(C(=O)N2CCC3(CC2)OCCO3)CC1 returned GSH fluor 19, RGS7-Gao reg 100, Avidin bead fluor 8, RGS8-Gao reg 103, RGS16-Gao HTS 104 and RGS4-Gao reg 104.
O=C(c1cc(=O)[nH]c2ccc(Br)cc12)N1CCC2(CC1)OCCO2 was read as GSH fluor 6, RGS7-Gao reg 106, Avidin bead fluor 22, RGS8-Gao reg 101, RGS16-Gao HTS 107 and RGS4-Gao reg 108.
`O=C1NC(=O)C2(Cc3ccccc3N3CCCC32)C(=O)N1` (stereo not given) gave GSH fluor 32, RGS7-Gao reg 100, Avidin bead fluor 8, RGS8-Gao reg 95, RGS16-Gao HTS 87 and RGS4-Gao reg 101.
Screening O=c1[nH]c(=O)n(CCC2=CCCCC2)c(O)c1C=Nc1cccc(F)c1 returned GSH fluor 12, RGS7-Gao reg 113, Avidin bead fluor 57*, RGS8-Gao reg 102, RGS16-Gao HTS 97 and RGS4-Gao reg 100.
For C=CCn1c(O)c(C=NCCN2CCOCC2)c(=O)[nH]c1=S the results were RGS7-Gao reg inconclusive, Avidin bead fluor 6, RGS8-Gao reg 101, RGS16-Gao HTS 103 and RGS4-Gao reg 100.
`CCCCCn1c(=O)c(C(=O)Nc2nc(CC(=O)OCC)cs2)c(O)c2ccccc21` gave GSH fluor 96*, RGS7-Gao reg 102, Avidin bead fluor 22, RGS8-Gao reg 103, RGS16-Gao HTS 103 and RGS4-Gao reg 101.
`COC(=NC1CCCC1)C(O)c1c[nH]c2ccccc12` (stereo not given) gave GSH fluor 19.
For CC1Oc2cc3c(-c4c(O)cc(O)c5c(O)c6c(cc45)OC(C)C(C)C6=O)c(O)cc(O)c3c(O)c2C(=O)C1C (stereo not given) the results were RGS7-Gao reg inconclusive, Avidin bead fluor 0, RGS8-Gao reg 36*, RGS16-Gao HTS 15* and RGS4-Gao reg 14*.
Screening O=C(Cn1cc(C(=O)c2ccccc2)c2ccccc21)NCc1ccco1 returned GSH fluor 20, RGS7-Gao reg 108, Avidin bead fluor 50*, RGS8-Gao reg 105, RGS16-Gao HTS 111 and RGS4-Gao reg 103.
For CC(C)C(C)(NC(=O)c1cccn(Cc2ccc3c(c2)OC(F)(F)O3)c1=O)C(N)=O (stereo not given) the results were GSH fluor 13, RGS7-Gao reg 102, Avidin bead fluor 10, RGS8-Gao reg 102, RGS16-Gao HTS 112 and RGS4-Gao reg 101.
Screening CC(=O)C1C2c3ccccc3OC1(C)N=c1s/c(=C/c3cn(C)nc3C)c(=O)n12 (stereo not given) returned GSH fluor 12, RGS7-Gao reg 101, Avidin bead fluor 12, RGS8-Gao reg 102, RGS16-Gao HTS 98 and RGS4-Gao reg 96.
Screening Nc1ccccc1N=Cc1c(O)n(CCC2=CCCCC2)c(=O)[nH]c1=O returned GSH fluor 10, RGS7-Gao reg 96, Avidin bead fluor 19, RGS8-Gao reg 100, RGS16-Gao HTS 100 and RGS4-Gao reg 100.
For O=P(O)(O)C#Cc1ccccc1 the results were GSH fluor 261*, RGS7-Gao reg 97, Avidin bead fluor 9, RGS8-Gao reg 97, RGS16-Gao HTS 95 and RGS4-Gao reg 98.
CCOP(=O)(OCC)C(O)c1cccnc1 (stereo not given) was read as RGS7-Gao reg inconclusive, Avidin bead fluor 81*, RGS8-Gao reg 109, RGS16-Gao HTS 113 and RGS4-Gao reg 132.
For COc1ccccc1/C=C1/C(=N/O)C2CCN1CC2 the results were GSH fluor 25, RGS7-Gao reg 96, Avidin bead fluor 34, RGS8-Gao reg 98, RGS16-Gao HTS 95 and RGS4-Gao reg 95.
`Cc1n[nH]c(C)c1CCN` gave GSH fluor 16, RGS7-Gao reg 102, Avidin bead fluor 59*, RGS8-Gao reg 102, RGS16-Gao HTS 105 and RGS4-Gao reg 104.
For COc1cc(NC(=O)CN2C3CCC2CC(O)(c2cccnc2)C3)cc(OC)c1 (stereo not given) the results were GSH fluor 11, RGS7-Gao reg 113, Avidin bead fluor 49*, RGS8-Gao reg 100, RGS16-Gao HTS 100 and RGS4-Gao reg 104.
`NNc1n[nH]c(=S)n1N` gave RGS7-Gao reg inconclusive, Avidin bead fluor 88*, RGS8-Gao reg 104, RGS16-Gao HTS 144 and RGS4-Gao reg 144.
For O=C1NC(=O)C2(Cc3ccccc3N3CCCC32)C(=O)N1c1ccccc1 (stereo not given) the results were GSH fluor 23, RGS7-Gao reg 111, Avidin bead fluor 54*, RGS8-Gao reg 99, RGS16-Gao HTS 100 and RGS4-Gao reg 99.

High-throughput results from PubChem.
